PubChem BioAssay (NCI)
Compounds without any hit were thinned out: in the full panel of roughly 83,000, 20% have a hit.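 Cell lines were cultured in 96-well plates, exposed to a single compound concentration, and assessed for percent growth 48 hours later.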 Unmarked numbers belong to inactive results. Active and inactive are the calls of the source. Rule for the calls: active = growth percent below 10; inactive = the rest.

How the values were obtained:
Experiment in all cases: NCI-60 one-dose screen, 48 h (100 = growth as untreated, 0 = no growth, -100 = all killed)
Details in all cases: 10 µM unless noted
NCI-H23 lung = system: NCI-H23 lung
NCI-H226 lung = system: NCI-H226 lung
NCI-H322M lung = system: NCI-H322M lung
HOP-62 NSCLC = system: HOP-62 NSCLC
NCI-H460 lung = system: NCI-H460 lung
HOP-92 NSCLC = system: HOP-92 NSCLC
A549/ATCC NSCLC = system: A549/ATCC NSCLC
786-0 renal = system: 786-0 renal
COLO 205 colon = system: COLO 205 colon
NCI-H522 lung = system: NCI-H522 lung

Compound | growth (NCI-H23 lung) | growth (NCI-H226 lung) | growth (NCI-H322M lung) [%] | growth (HOP-62 NSCLC) | growth (NCI-H460 lung) | growth (HOP-92 NSCLC) | growth (A549/ATCC NSCLC) | growth (786-0 renal) | growth (COLO 205 colon) | growth (NCI-H522 lung)
NC(=O)c1ccc[n+](Cc2ccc(Cl)cc2Cl)c1 | 102% | 99.3% | 104 | 88.3% | 102% | 96% | 70.1% | 94.7% | 111% | 
CSc1n(Cc2ccc3ccccc3c2)c(C)c[n+]1Cc1ccc2ccccc2c1 | -50.8% (active) | -37% (active) | 40.5 | 4.62% (active) | -0.332% (active) | -44.4% (active) | 16.5% | 8.97% (active) | -54.3% (active) | 
N#Cc1c2c(nn(-c3ccccc3)c1=O)C(O)=C([N+](=O)[O-])C(c1ccccc1)C2 (centres undefined) | 86% | 102% | 93.1 | 78.3% | 91.6% | 76% | 93.4% | 58% | 99.4% | 
Cc1cc(Cl)nc(NCc2cc(Nc3ccnc4cc(Cl)ccc34)ccc2F)n1 | 41.5% | 64.2% | 79.6 | 76.7% | 34.8% | 40.4% | 58.5% | 76% | 75.8% | 
CN(Cc1cnc2nc(N)nc(N)c2n1)c1ccc(C(=O)N[C@@H](CCc2nn[nH]n2)c2nn[nH]n2)cc1 | 40.8% | 85.4% | 66 | 32.7% | 19.4% | 93.2% | 22.9% | 26.8% | 49.3% | 
O=C(NCCCNc1cc(-c2cn(-c3ccccc3)nc2-c2cccc(O)c2)ccn1)c1ccccc1 | 46% | 54.9% | 75.2 | 47% | 30.4% | 49.8% | 21% | -29.8% (active) | -60.3% (active) | 
CN1CCN(CC(=O)Nc2nc(-c3cccc(NS(=O)(=O)c4cccc5c(N(C)C)cccc45)c3)cs2)CC1 | 57.6% | 75.2% | 105 | 85.9% | 55.7% | 57.6% | 72.5% | 79.5% | 76.9% | 
COc1ccc(C(=NN=C(N)N)c2ccc(OC)cc2)cc1 | 41.3% | 50.3% | 49 | 36.6% | 29.8% | 3.59% (active) | 46.1% | 45.4% | -7.03% (active) | 
CC1O[C@@H](OC2[C@H](OC(=O)/C=C/c3ccc(O)c(O)c3)C(COC3O[C@H](C)C(O)C(O)[C@@H]3O)O[C@@H](OCCc3ccc(O)c(O)c3)[C@H]2O)[C@@H](O)C(O)[C@H]1O (some centres undefined) | 101% | 112% | 89.4 | 103% | 109% | 102% | 89.8% | 98.8% | 104% | 
NS(=O)(=O)c1cnccc1Oc1cccc2cccnc12 | 90.9% | 97.3% | 99.6 | 86.8% | 108% | 78.4% | 94.6% | 97.7% | 103% | 
COc1ccc(/C=N\NC(=O)c2cc(-c3ccc(Br)cc3)n(-c3ccc(S(N)(=O)=O)cc3)n2)cc1 | 71.7% | 77.8% | 63.1 | 48% | 38.5% | 46.8% | 52.1% | 66.9% | 62.2% | 
O=C(COc1ccc(/C=C2\Oc3ccccc3C2=O)cc1)c1ccc(Cl)cc1 | 107% | 92.4% | 126 | 91.1% | 115% | 88% | 112% | 91% | 108% | 
CC(=O)OC[C@H]1OC(Sc2sc(C(=O)c3ccc(Br)cc3)c(N)c2-c2nc3ccccc3s2)[C@H](OC(C)=O)[C@@H](OC(C)=O)[C@@H]1OC(C)=O (some centres undefined) | 23.8% | 28.1% | 83.5 | 63.8% | 44.3% | 81.7% | 71.5% | 62.7% | 85% | 
Cc1cc(NCc2cc(Nc3ccnc4cc(Cl)ccc34)ccc2F)nc(N2CCCC2)n1 | 32.9% | 65.8% | 30.6 | -13.3% (active) | -51.7% (active) | 41.3% | 8.66% (active) | -83.9% (active) | -78.4% (active) | 
COc1ccc(-c2nc3ccc4[nH]ncc4c3c3c2CCCC3)cc1B(O)O | 72.2% | 61.2% | 63.4 | 51.3% | 35.3% | 49.8% | 53.7% | 63.6% | 45.8% | 
Oc1ccc(CN2CCC(N3CCOCC3)CC2)c2cccnc12 | 15.2% | 64.6% | 57 | 17.2% | 10.8% | -16% (active) | 14.1% | 35.1% | 104% | 
COCCc1ccc(OCC(O)CNC(C)C)cc1 (centres undefined) | 98.5% | 109% | 99.2 | 101% | 107% | 73.1% | 104% | 97.8% | 106% | 
O=C(Nc1cccc2c(O)c(N=Nc3ccc(S(=O)(=O)Nc4nccs4)cc3)cc(N=Nc3ccc(S(=O)(=O)Nc4nccs4)cc3)c12)C(Cl)Cl | 103% | 98.8% | 89.7 | 96.8% | 73.4% | 24.7% | 92.2% | 103% | 99% | 
Cc1c(O)cc(-c2cnc(N/N=C\c3ccc(Cl)cc3)s2)c(O)c1C | 91.5% | 87.2% | 96.9 | 98.6% | 100% | 81.1% | 85.1% | 110% | 106% | 
CC(=O)c1ccc(NCC(=O)Nc2ccccn2)cc1 |  | 91.3% | 103 | 98.7% | 104% | 103% | 104% | 102% | 103% | 107%
O=c1c2c3c(sc2nc(N/N=C/c2ccc(Br)cc2)n1Cc1ccccc1)CCCC3 |  | 79.6% | 71.4 | 65.6% | 69.4% | 57.8% | 74.8% | 56.7% | 75.4% | 61.2%
O=C(Nc1cccc(C(F)(F)F)c1)Nc1cccc(C(F)(F)F)c1 |  | -1.66% (active) | 16.7 | -1.14% (active) | 5.08% (active) | -16.2% (active) | -1.94% (active) | 8.34% (active) | -85.2% (active) | -35% (active)
CCCCCCCCCCCCCCCCCC1=NCCN1CCOC1=C(Cl)C(=O)c2ccccc2C1=O |  | 100% | 80.5 | 82.6% | 98.3% | 46.4% | 95.3% | 98.3% | 41.2% | 13.8%
CC(C)(C)C(CCc1ccc(Cl)cc1)N1CCN(C2CCCCC2)CC1 (centres undefined) |  | 78.5% | 82.8 | 47.5% | 25.2% | 45.3% | 24.9% | 42.4% | 33.7% | 41%
COCN1CCC2N(COC)CCC3N(COC)CCC1N23 (centres undefined) |  | 111% | 124 | 107% | 109% | 96.3% | 97.1% | 109% | 94.7% | 107%
Cc1ccc(S(=O)(=O)n2cc(CNc3ccc(N4CCOCC4=O)cc3)c3ccccc32)cc1 |  | 92.4% | 100 | 84.6% | 99.8% | 38.6% | 103% | 92.3% | 85.1% | -10.5% (active)
